Design in all cases: scale not given: direction of the effect not stated beside the values
Test [1] has as its target Protein translocase subunit SecA (Escherichia coli (strain K12)) (UniProt P10408). Briefly: Assay to Identify E. coli SecA ATPase Inhibitors. It counts as functional. Particulars: 30 µM.
Test [2] has as its target T1, Ubiquitin-activating enzyme e1, putative (Leishmania donovani (strain BPK282A1)) (UniProt E9BSI1).
T1 sequence (whole entry): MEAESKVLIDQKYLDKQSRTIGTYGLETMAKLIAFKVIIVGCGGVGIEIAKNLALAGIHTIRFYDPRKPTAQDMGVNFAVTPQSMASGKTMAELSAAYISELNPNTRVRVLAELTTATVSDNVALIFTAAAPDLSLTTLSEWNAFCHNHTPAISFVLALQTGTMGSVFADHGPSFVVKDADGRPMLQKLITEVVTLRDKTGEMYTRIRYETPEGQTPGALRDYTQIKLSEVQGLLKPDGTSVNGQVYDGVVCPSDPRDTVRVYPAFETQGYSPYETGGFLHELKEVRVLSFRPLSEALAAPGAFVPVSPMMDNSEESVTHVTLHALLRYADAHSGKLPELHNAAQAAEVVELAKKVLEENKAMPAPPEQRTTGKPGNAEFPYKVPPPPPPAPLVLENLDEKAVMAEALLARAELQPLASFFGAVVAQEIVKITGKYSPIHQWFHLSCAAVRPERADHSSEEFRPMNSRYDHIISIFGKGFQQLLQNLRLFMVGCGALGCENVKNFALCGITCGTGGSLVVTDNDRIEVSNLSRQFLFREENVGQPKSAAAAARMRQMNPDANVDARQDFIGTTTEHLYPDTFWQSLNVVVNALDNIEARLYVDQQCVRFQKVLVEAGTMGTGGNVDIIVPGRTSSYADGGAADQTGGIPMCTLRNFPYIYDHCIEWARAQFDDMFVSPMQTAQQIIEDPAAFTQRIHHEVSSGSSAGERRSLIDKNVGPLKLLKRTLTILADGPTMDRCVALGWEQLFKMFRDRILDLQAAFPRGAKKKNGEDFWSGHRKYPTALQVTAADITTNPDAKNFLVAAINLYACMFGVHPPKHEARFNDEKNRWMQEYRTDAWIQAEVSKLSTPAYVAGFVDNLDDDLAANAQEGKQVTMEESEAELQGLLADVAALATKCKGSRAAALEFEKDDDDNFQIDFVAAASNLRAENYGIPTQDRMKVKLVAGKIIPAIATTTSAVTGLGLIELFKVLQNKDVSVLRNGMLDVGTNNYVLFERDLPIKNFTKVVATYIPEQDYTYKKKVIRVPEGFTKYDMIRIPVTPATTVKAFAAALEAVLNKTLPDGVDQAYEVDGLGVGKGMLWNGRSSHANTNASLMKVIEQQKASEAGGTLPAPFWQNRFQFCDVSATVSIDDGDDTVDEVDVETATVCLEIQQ
Kind of test: Leishmania donovani Ubiquitin Activating Enzyme (LdE1). It counts as functional. As to conditions: 30 µM.

The target of test [3] is AMP-activated protein kinase, AMPK (Homo sapiens) (UniProt P54646+O43741+P54619+Q9UGJ0+Q9Y478+Q13131+Q9UGI9). Briefly: AMP-dependent Kinase enzyme assay. An in vitro enzyme assay that detects ADP turnover that is directly proportional to AMPK activity. This uses naive AMPK that is activated during the assay with MK-8722. It counts as functional. Particulars: 30 µM.
The target of test [4] is Sialic acid-binding Ig-like lectin 9 (Homo sapiens) (UniProt Q9Y336). Briefly: Hs-Siglec9 ALPHAscreen SOP 20170721. Particulars: 10 µM. Background: In Alpha technology, singlet oxygen from a donor bead excites a nearby acceptor bead.
The next test relates to Trypanosoma cruzi. Briefly: Trypanosoma cruzi phosphomannomutase and mannose-1-phosphate guanylyltransferase assay. Format: functional. Particulars: 10 µM.
In test [5] the target is T2, Arginase-2, mitochondrial (Homo sapiens) (UniProt P78540).
T2 sequence (whole entry): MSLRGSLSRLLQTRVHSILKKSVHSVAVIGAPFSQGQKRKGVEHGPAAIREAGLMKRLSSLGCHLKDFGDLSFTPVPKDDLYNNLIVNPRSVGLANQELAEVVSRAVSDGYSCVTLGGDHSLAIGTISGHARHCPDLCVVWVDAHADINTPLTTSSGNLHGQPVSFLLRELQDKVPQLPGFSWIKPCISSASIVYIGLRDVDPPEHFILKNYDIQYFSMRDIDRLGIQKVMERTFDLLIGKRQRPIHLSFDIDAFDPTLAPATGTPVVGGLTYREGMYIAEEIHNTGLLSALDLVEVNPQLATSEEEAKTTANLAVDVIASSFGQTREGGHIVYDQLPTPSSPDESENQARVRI
Kind of test: in vitro enzyme assay to detect the production of urea directly proportional to the activity of Arginase II. Also: in the data most compounds retested in dose-response had high values. As to conditions: 33.3 µM. It counts as functional.

Test [6] concerns the target T3, Proteasome subunit beta (Trypanosoma cruzi) (UniProt O96673).
T3 sequence (whole entry): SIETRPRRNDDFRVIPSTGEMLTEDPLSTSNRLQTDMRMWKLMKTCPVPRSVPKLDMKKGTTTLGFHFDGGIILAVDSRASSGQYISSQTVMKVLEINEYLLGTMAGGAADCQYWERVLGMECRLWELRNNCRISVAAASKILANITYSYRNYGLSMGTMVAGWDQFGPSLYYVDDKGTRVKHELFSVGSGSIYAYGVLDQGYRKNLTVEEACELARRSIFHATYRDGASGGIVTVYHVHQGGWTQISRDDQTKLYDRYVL
Kind of test: Trypanosoma cruzi proteasome chymotrypsin-like activity (TcProtChymo) assay. Also: in the data most compounds retested in dose-response had high values. It counts as functional. As to conditions: 9.37 µM.

The species entered for another test is Homo sapiens. Kind of test: To identify inhibition of the IFN signalling (Jak-Stat) pathway via expression of an eGFP reporter gene under the control of an IFN-stimulated response element (ISRE) containing MxA promoter. As to conditions: 30 µM. It counts as functional. On the technique in general: Reporter assays use an easily measured gene product as a stand-in for the process of interest.

Test [7] has as its target T4, Tyrosyl-tRNA synthetase, putative (Trypanosoma cruzi (strain CL Brener)) (UniProt Q4DSP6).
T4 sequence (whole entry): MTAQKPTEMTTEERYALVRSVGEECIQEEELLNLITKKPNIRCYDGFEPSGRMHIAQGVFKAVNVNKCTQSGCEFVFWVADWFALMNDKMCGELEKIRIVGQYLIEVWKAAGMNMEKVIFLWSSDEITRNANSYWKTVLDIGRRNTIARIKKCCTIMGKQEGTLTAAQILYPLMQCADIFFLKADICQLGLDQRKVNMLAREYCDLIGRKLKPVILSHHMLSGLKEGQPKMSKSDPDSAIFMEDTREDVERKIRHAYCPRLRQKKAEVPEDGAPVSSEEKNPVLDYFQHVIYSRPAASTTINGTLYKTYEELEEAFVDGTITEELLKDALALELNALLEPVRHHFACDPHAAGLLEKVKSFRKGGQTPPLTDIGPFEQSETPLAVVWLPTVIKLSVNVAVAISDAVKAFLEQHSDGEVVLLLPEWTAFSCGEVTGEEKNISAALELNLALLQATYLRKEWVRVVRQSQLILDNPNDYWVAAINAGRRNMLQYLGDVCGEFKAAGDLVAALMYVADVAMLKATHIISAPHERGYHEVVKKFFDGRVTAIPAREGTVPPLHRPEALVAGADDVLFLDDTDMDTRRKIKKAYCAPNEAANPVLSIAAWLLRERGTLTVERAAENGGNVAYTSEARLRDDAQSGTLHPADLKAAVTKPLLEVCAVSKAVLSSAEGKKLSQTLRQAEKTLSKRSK
Briefly: Trypanosoma cruzi tyrosyl tRNA synthetase (TcYRS) _High Tyrosine SOP. Also: in the data most compounds retested in dose-response had high values. It counts as functional. As to conditions: 30 µM.

Test [8] has as its target T4, Tyrosyl-tRNA synthetase, putative (Trypanosoma cruzi (strain CL Brener)). Briefly: Trypanosoma cruzi tyrosyl tRNA synthetase (TcYRS) SOP. It counts as functional. As to conditions: 30 µM.
In test [9] the target is Chromo domain-containing protein 1 (Saccharomyces cerevisiae (strain ATCC 204508 / S288c) (Baker's yeast)) (UniProt P32657). Briefly: ScCHD-1 Enzyme Inhibition Assay. Also: in the data most compounds retested in dose-response had high values. It counts as functional. Particulars: 30 µM.

For some of these results: Measured potencies and affinities stand elsewhere.

Protein translocase subunit SecA (Escherichia coli (strain K12)), sequence (P10408 whole entry): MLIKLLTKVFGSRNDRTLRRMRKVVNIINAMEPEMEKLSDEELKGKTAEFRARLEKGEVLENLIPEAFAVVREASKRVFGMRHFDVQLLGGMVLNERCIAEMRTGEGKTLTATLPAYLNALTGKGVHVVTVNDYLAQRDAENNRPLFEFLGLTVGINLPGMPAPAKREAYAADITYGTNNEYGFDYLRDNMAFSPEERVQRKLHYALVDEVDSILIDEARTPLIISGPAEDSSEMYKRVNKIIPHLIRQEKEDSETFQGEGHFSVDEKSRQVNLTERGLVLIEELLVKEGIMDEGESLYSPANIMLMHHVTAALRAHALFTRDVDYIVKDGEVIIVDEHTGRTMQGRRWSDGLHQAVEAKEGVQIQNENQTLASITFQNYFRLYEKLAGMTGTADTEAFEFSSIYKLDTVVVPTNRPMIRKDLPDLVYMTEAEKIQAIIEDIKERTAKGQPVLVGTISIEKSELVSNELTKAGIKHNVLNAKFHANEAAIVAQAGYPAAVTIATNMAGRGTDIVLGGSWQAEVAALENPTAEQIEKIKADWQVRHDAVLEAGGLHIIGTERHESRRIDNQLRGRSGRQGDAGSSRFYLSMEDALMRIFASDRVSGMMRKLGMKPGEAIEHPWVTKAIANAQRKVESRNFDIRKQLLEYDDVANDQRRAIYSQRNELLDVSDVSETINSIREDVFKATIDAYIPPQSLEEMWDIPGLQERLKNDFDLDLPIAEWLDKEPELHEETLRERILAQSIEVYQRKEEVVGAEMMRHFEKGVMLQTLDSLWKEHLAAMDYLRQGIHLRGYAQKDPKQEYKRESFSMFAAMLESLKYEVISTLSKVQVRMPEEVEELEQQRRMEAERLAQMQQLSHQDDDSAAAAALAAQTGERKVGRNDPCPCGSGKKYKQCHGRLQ
Sialic acid-binding Ig-like lectin 9 (Homo sapiens), sequence (Q9Y336 whole entry): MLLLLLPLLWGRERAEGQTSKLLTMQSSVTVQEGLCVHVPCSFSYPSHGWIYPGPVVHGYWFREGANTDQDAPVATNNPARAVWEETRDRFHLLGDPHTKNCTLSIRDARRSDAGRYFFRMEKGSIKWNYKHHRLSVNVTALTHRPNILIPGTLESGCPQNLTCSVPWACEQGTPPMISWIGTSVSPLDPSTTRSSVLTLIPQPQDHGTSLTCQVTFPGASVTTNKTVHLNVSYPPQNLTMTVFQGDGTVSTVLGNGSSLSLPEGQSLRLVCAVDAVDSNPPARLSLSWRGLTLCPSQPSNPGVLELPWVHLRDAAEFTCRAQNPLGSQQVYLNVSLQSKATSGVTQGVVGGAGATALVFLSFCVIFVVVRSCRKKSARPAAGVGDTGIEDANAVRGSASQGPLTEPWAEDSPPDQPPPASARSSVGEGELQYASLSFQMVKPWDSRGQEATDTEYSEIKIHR
Chromo domain-containing protein 1 (Saccharomyces cerevisiae (strain ATCC 204508 / S288c) (Baker's yeast)), sequence (P32657 whole entry, the tested form may be a part): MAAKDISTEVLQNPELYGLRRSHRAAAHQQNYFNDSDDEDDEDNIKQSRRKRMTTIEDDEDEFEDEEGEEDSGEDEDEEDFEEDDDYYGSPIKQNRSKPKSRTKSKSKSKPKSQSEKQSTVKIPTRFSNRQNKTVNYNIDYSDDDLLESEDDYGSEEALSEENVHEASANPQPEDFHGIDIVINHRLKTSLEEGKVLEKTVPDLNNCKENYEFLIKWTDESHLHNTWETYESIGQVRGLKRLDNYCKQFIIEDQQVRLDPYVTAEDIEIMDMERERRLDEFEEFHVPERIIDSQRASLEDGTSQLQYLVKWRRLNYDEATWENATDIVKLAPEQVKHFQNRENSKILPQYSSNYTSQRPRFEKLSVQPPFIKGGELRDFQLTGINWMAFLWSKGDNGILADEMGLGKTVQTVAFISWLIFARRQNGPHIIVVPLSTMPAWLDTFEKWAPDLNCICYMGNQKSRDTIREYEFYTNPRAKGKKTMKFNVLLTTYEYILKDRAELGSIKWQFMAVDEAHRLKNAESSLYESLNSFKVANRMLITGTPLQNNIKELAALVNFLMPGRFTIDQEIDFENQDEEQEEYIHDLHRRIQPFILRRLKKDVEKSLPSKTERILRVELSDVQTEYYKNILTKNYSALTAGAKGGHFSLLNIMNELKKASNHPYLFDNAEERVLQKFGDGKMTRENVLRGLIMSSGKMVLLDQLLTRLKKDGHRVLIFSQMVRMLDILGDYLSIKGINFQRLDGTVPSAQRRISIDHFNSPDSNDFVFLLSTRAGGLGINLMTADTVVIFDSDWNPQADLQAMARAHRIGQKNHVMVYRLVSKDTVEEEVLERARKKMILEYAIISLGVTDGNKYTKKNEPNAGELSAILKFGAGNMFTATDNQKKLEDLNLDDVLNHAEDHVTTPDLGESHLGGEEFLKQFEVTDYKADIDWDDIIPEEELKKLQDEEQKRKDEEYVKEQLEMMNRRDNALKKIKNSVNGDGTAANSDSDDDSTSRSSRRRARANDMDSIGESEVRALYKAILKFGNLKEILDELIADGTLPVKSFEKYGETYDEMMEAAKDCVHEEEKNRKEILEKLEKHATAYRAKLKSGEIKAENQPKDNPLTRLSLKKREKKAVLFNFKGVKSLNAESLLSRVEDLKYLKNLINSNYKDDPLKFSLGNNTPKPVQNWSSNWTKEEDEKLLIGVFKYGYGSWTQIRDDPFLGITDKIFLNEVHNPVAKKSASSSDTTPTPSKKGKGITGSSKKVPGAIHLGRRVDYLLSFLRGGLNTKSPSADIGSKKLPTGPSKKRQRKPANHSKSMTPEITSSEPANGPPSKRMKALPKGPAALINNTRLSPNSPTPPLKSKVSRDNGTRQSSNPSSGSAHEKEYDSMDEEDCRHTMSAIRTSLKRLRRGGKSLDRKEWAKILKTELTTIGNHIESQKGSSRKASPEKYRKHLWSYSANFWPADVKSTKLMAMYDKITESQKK

Turning to `O=S(=O)(NCC1CCN(c2ccccn2)CC1)c1ccccc1F`, the Percent Effect in test [1] was -1.81%; in test [2], 23.4%; in [3], 0.655%; in test [4] it was -16.3%; with Trypanosoma cruzi, 3.25%; in test [5], -5.81%. Also, the Percent Effect was 12% in test [6]; 14.5% in the test listed under Homo sapiens; 2.12% in test [7]; 14.1% in [8]; -12.6% in [9].
Consider `Cc1ccc(C(=O)N2CCC3(CCN(C(=O)c4cccnc4)C3)CC2)o1`, for which the Percent Effect was -2.08% in test [1]; 13.5% in test [2]; 6.42% in test [3]; -12.6% in [4]; -3.62% in the test with Trypanosoma cruzi; 14.3% in [5]. For the same compound, the Percent Effect was 13.8% in test [6]; -16.6% in the test listed under Homo sapiens; 1.08% in [7]; 5.13% in [8]; -2.81% in test [9].
Regarding `CN(C)C(=O)CC1CC2(CCNCC2)c2cc(F)ccc21` (stereo unspecified), the Percent Effect in test [1] is -1.58%; in test [2], -5.41%; in test [3], 8.49%; in [4], -3.96%; with Trypanosoma cruzi, -6.35%; in [5] it was -2.23%. Further, the Percent Effect in test [6] is 21%; in the test listed under Homo sapiens it was -0.894%; in test [7], -2.16%; in [8], 0%; in test [9], 1.02%.
For `Cc1ccc(CNC(C)c2ccc3[nH]c(=O)[nH]c3c2)s1` (stereo unspecified), the Percent Effect was -3.59% in test [1]; 13.5% in test [2]; -7.56% in test [3]; 14% in test [4]; 5% with Trypanosoma cruzi; -5.61% in test [5]. For the same compound, the Percent Effect is -0.721% in [6]; 14.9% in the test filed under Homo sapiens; 2.46% in [7]; 11.1% in test [8]; -6.23% in test [9].
Regarding `Cc1ccoc1C(=O)N1CCO[C@H]2[C@H](OCCN(C)C)CC[C@@H]21`, the Percent Effect in test [1] was 0.717%; in [2], 5.33%; in test [3], 0.186%; in [4], 15.6%; in the test on Trypanosoma cruzi it was -2.7%; in [5], -56.5%. Besides, the Percent Effect in test [6] is 5.98%; in the test filed under Homo sapiens, -12.8%; in test [7], 2.08%; in test [8] it was 10%; in test [9] it was -3.32%.
As to `CN1CC(=O)N(c2ccccc2)CC12CCN(Cc1nccs1)C2` (stereo unspecified), the Percent Effect in test [1] is 3.96%; in [2], 5.33%; in [3], 4.18%; in test [4] it was -3.23%; in the test with Trypanosoma cruzi, -6.95%; in test [5] it was -56.1%. Also, the Percent Effect is 13% in test [6]; -0.957% in the test filed under Homo sapiens; 4.17% in test [7]; 22.5% in test [8]; -4.64% in test [9].
Turning to `CCOC(=O)NC(CNC(=O)CCc1ccccn1)CC(C)C` (stereo unspecified), the Percent Effect in [1] is -7.25%; in [2] it was 0%; in test [3], 0.68%; in test [4], -3.55%; in the test with Trypanosoma cruzi it was 3.62%; in [5] it was 2.73%. Besides, the Percent Effect was 4.72% in test [6]; -1.48% in the test filed under Homo sapiens; -5.38% in test [7]; 3.7% in [8]; -0.238% in test [9].
Regarding `CCOCCC(=O)N1CCCN(Cc2csc(CC)n2)CC1`, the Percent Effect in test [1] is -0.651%; in test [2] it was 3.8%; in [3] it was 1.45%; in [4] it was 3.57%; in the test with Trypanosoma cruzi, -1.74%; in test [5] it was 2.37%. The Percent Effect in test [6] is 25.7%; in the test filed under Homo sapiens, 7.51%; in [7], 6.25%; in test [8] it was 10.1%; in [9], -30.1%.
As for `CCOCCn1c(=O)[nH]c2cc(C(=O)N(C)Cc3nc(C)cs3)ccc21`, the Percent Effect is -0.0499% in [1]; 8.11% in test [2]; -5.57% in test [3]; 8.59% in test [4]; -2.9% in the test on Trypanosoma cruzi; 0.476% in test [5]. The Percent Effect in [6] was 21%; in the test listed under Homo sapiens it was 1.41%; in test [7], 5.82%; in test [8], 17.1%; in test [9], -3.61%.
In the case of `Cc1cnn(C2CN(CC(=O)NCCc3ccccc3)C2)c1`, the Percent Effect in test [1] is -3.73%; in test [2], -10.5%; in test [3] it was 3.48%; in [4] it was 3.23%; in the test on Trypanosoma cruzi, 1.21%; in test [5] it was -2.16%. Besides, the Percent Effect was -0.254% in [6]; 8.21% in the test listed under Homo sapiens; 5.42% in test [7]; 13.6% in test [8]; 4.88% in test [9].
In the case of `O=C(NCCCN1CCOCC1)Nc1cnc2cc(Cl)ccc2c1O`, the Percent Effect in test [1] was 0.589%; in test [2] it was 17.6%; in test [3] it was 9.55%; in [4] it was -8.53%; in the test on Trypanosoma cruzi, -3.16%; in test [5], -5.34%. Moreover, the Percent Effect in test [6] was 12.8%; in the test listed under Homo sapiens, 31.9%; in test [7], 0%; in test [8], 1.3%; in test [9] it was -6.01%.

Values taken from ChEMBL document CHEMBL3988442, “University of Dundee, Small-Polar-MMV Screening Library” (2021).
